In PubChem BioAssay (NCI):
About 83,000 compounds went through this panel and 20% of them were active in at least one assay; those are over-represented in the sample as a whole.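 Activity criterion: percent growth below 10, measured after cells in 96-well plates were exposed to a single compound concentration for 48 hours.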 A number with no mark means an inactive call. Activity calls are given as the source filed them.

System: HL-60(TB) leukemia
Test: NCI-60 one-dose screen, 48 h (100 = growth as untreated, 0 = no growth, -100 = all killed)
Details: 10 µM unless noted

Row | SMILES | growth
1 | Cc1nc(Nc2ncc(C(=O)Nc3c(C)cccc3Cl)s2)cc(N2CCN(CCCNC(=O)COc3ccc(C4CCC(=O)NC4=O)cc3)CC2)n1 (stereo not given) | 76.3%
2 | O=C(CSc1nc2c(c(=O)[nH]1)CCCC2)Nc1ccccc1C(=O)O | 95.1%
3 | COc1ccc2c3nc4cc(C)c(C)cc4nc3n(CCN(C)C)c2c1 | -45.3% (active)
4 | COc1ccc(NC(=O)Nc2ccc(OCc3ccc(F)cc3)cc2)cc1 | 83.1%
5 | Cc1cc2nc3c([nH]c2cc1C)c1ccc(=O)cc1n3CCN(C)C | 16.8%
